Laboratory results published in publication PMC10163288.
These entries were drawn from the full list. The hit rate among all sequences tested is not known here.

B1: il10ra_site1_normal_mot_HHH_b1_02997_000000220_0001_39_52_H_._HHH_b1_04476_0001_0000500018_0000001_0_af2pred_dldesign_0_af2pred (protein)
chain: SSSSSSSNEEVVALLRRAMEEPDPEEAKRLAEEALRLAQANNNEILAHTAQLLLEQLESSSSSSS
B2: il10ra_site1_sap_25_mot_HHH_b2_05761_af2_000000185_0001_1_18_H_._HHH_b1_05595_af2_0001_0000200006_0000001_0_0001 (protein)
chain: SSSSDEDERYVELSLRFAEWLLKEGDPEAAKRILEAAREIAERANNEELREELEELLEKIGSSSS
B3: il10ra_site1_normal_mot_3af0db62db2b275566dae2e03bf881fa_0001_000000003_0001_37_50_H_._HHH_b2_06527_0001_0000300018_0000001_0_af2pred_0001 (protein)
chain: SSSSSSDLEQQVRAAIWFAKNIHNPTVRRKALEFALKIAEEINNEELVEEIRELLEQVNSSSSSS
B4: il10ra_site1_normal_mot_3c6ad1a4bc7d4f5cf55cee527202d42a_0001_000000108_0001_32_49_H_._HHH_b2_03602_af2_0001_0000600008_0000001_0_af2pred_dldesign_0_af2pred (protein)
chain: SSSSSDKEYYDALVKYYKEALALGKPEAAEKIALKGAEMRLEGKSLEEFEEKAKEILEEESSSSS
B5: il10ra_site1_sap_23_mot_39ab2cb694c8b9c1dc7e65c0d672c93e_0001_000000036_0001_53_65_H_._HHH_b1_07337_0001_0000100009_0000001_0_0001 (protein)
chain: SSSSDEEYKEVKRLIEEIAEALRNNDEELVRELLEELRELAEEINNPAAEFSLRILEEALNSSSS
B6: il10ra_site1_normal_mot_HHH_b2_00277_af2_000000172_0001_1_17_H_._HHH_eva_0065_0002_0000400034_0000001_0 (protein)
chain: DPEKEKLEEEIREVLERFEKGKIDPEEAKELLSRLAFKAARLGDDEAVELAIRAYAAIHQAEQRS
B7: il10ra_site1_normal_mot_HHH_b2_00033_000000036_0001_41_54_H_._HHH_b1_08598_0001_0000300016_0000002_0 (protein)
chain: SSSSSSSDFQELALRALRLLIKRNDKELFQELWRLVKEIAEHGDPELREELEEFLEEISSSSSSS
B8: il10ra_site1_sap_19_mot_2fa031a62b9321f410fa37cb4b35ac9e_0001_af2_000000160_0001_1_14_H_._HHH_b2_08251_af2_0001_0000200005_0000002_0_0001 (protein)
chain: SSSSSDQEEAVELSLEAFRLALRGDPEEARRVLEEALELAEEAGDERMAKVIRDMLRALSSSSSS
B9: il10ra_site1_normal_mot_HHH_b2_00475_000000107_0001_44_57_H_._HHH_b2_01638_af2_0001_0000200008_0000002_0 (protein)
chain: SSSSEEEQRVAELLFRALRLLAEGNPEEAEKVVEEAQKLAEENNDEELRKYVEILRHFIESHSSS
B10: il10ra_site1_sap_16_mot_8756ee2cf497b5429c717dfc0c0bcfd6_0001_000000186_0001_1_13_H_._HHH_b1_03338_0001_0000100002_0000003_0_0001 (protein)
chain: SSSSTLEWSVKFMLEIVEELLERGDKEKAEHLLEALLRHLKEAGDPELLREVEELLEEVRKSSSS
B11: il10ra_site1_normal_mot_HHH_b2_02116_af2_000000165_0001_41_55_H_._HHH_b1_06457_0001_0000100001_0000001_0 (protein)
chain: SSSDHERAVELLLRAAEIAFERGNPHQARAAIRLAREIAERINDEELEELVEEVERRLEESSSSS
B12: il10ra_site1_sap_14_mot_HHH_b1_08411_af2_000000053_0001_1_20_H_._HHH_b1_08108_0001_0000200028_0000001_0_0001 (protein)
chain: SSSSSSDEYREAYELIEEAFHIEDEEEARELLEEAKELAERAGNWALRFAIQLLLEDLSSSSSSS
B13: il10ra_site1_sap_24_mot_HHH_b1_06912_af2_000000235_0001_1_15_H_._HHH_b1_04651_0001_0000100003_0000001_0_0001 (protein)
chain: SSSSDQELYRKVEELIEEAIELQRRGNPEEARRLLEELLEELEELNNPNMLYNVRHLLKAISSSS
B14: il10ra_site1_sap_19_mot_HHH_b1_05021_af2_000000167_0001_42_56_H_._HHH_b1_02196_0001_0000400015_0000002_0_0001 (protein)
chain: SSSSDAEEYLREVAVELLELFREGDPEKAEELLEEAREFLEEKGNRELVRMIEFQFRASEWSSSS
B15: il10ra_site1_normal_mot_HHH_b1_02397_af2_000000085_0001_39_57_H_._HHH_b1_03194_0001_0000100004_0000002_0 (protein)
chain: SSSSSSDVEELLERLEELLEEGNHEEAARLLQEALRHAFRNSDPELLKELHEFAKRLASSSSSSS
B16: il10ra_site1_sap_15_mot_HHH_b1_03531_000000273_0001_41_54_H_._HHH_b2_00993_0001_0000200012_0000001_0_0001_af2pred_0001 (protein)
chain: SSSSTEEEIRELLEEVEELIERGNNHEAAKLLKKLAELISELNNDELLKELRELAQLVIRVSSSS
B17: il10ra_site1_normal_mot_HHH_b1_06789_af2_000000041_0001_1_20_H_._HHH_b2_03029_0001_0000300011_0000002_0 (protein)
chain: SSSSSAEYLVRQALKAAKRLYEQGDPERAKEAIEIAENLARNANNPELEKLVEEFAEELENSSSS
B18: il10ra_site1_normal_mot_HHH_b2_00033_000000036_0001_41_54_H_._HHH_b1_00990_0001_0000100001_0000001_0 (protein)
chain: SSSDETEEASELAAEAIRLAIRLGDEEIFQELWELFKLVIREGDPEVTERLEELLEELRERSSSS
B19: il10ra_site1_sap_20_mot_HHH_b1_02766_af2_000000078_0001_42_56_H_._HHH_b2_04892_0001_0001000047_0000001_0_0001 (protein)
chain: SSSSDELSEEAMKLIERASELDQNGNPEEAKEVLERAEELAEEAGNRVLAWNIRFLLRRLSSSSS
B20: il10ra_site1_sap_22_mot_HHH_b2_03328_af2_000000127_0001_1_19_H_._HHH_b1_06177_0001_0000200023_0000001_0_0001 (protein)
chain: SSSSTQELYELLRRIVELDHKGNLEEAERLLEELEELARERNDPNIRMQVEFLEEIIRRNLSSSS
B21: il10ra_site1_normal_mot_HHH_b1_04514_000000156_0001_1_18_H_._HHH_b1_03241_0001_0000100007_0000001_0 (protein)
chain: SSSSYEEVKELIEEIIELAREGNPEEAEKVLRELERLAEELNNPAIRFVVRLLEEVIERQSSSSS
B22: il10ra_site1_sap_15_mot_HHH_b2_02354_af2_000000157_0001_40_56_H_._HHH_b1_07270_0001_0000500051_0000001_1_0001 (protein)
chain: SSSSSEQERAALRFAKWLIEIIEETGNPSARRSLEVMLWLLERINSEEAEELLKEAEELLSSSSS
B23: il10ra_site1_normal_mot_39ab2cb694c8b9c1dc7e65c0d672c93e_0001_000000036_0001_53_65_H_._HHH_b1_05574_0001_0000300023_0000001_0 (protein)
chain: SSSSSEEERIEELIEEAKELLERGNPEEALELVLEALRLAYQNRNAELLQELWRLAKEIASSSSS
B24: il10ra_site1_normal_mot_HHH_b2_05548_000000224_0001_41_54_H_._HHH_b1_07835_0001_0000100002_0000002_0_af2pred_0001 (protein)
chain: SSSSSDEEVEQLLEEAERLLKEGNPEEAAKVVAKAAELALELGNVELIKLVVELLRLIANSSSSS

The binders below were run against il10ra, Q13651 (assay: yeast display titration).
il10ra, Q13651, sequence (Q13651 whole entry): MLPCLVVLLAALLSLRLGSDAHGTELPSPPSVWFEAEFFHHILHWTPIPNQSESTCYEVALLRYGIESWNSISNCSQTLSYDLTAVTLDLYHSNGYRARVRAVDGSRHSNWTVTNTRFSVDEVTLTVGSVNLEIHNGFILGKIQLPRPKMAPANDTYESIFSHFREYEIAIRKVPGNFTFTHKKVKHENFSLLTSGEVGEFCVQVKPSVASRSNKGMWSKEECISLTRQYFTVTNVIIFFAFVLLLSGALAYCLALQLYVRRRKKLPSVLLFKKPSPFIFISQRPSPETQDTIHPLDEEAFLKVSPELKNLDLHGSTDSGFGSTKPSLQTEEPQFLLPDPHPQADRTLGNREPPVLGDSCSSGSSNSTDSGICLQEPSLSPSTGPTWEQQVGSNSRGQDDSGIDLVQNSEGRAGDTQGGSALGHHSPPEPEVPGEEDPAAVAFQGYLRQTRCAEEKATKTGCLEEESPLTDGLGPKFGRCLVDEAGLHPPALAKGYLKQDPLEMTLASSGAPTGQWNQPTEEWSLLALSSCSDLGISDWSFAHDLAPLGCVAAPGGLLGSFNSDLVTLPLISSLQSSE

Apparent Kd, inactive:
B1 no binding seen, B2 no binding seen, B3 no binding seen, B4 no binding seen, B5 no binding seen, B6 no binding seen, B7 no binding seen, B8 no binding seen, B9 no binding seen, B10 no binding seen, B11 no binding seen, B12 no binding seen, B13 no binding seen, B14 no binding seen, B15 no binding seen, B16 no binding seen, B17 no binding seen, B18 no binding seen, B19 no binding seen, B20 > 1760 nM, B21 > 786 nM, B22 no binding seen, B23 no binding seen, B24 no binding seen
